Source: PubChem BioAssay (NCI)
Compounds without any hit were thinned out: in the full panel of roughly 83,000, 20% have a hit.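 Interpretation: 100, growth as untreated; towards 0, rising growth inhibition; 0, no net growth; 0 to -100, cell death. Compounds scoring below 10 were considered active.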 Calls of active or inactive are those of the source.

What follows are compounds tested on HS 578T breast (assay: NCI-60 one-dose screen, 48 h (100 = growth as untreated, 0 = no growth, -100 = all killed)). Conditions: 100 µM.

`CCN(Cc1ccccc1)c1ccc(/C=C2\COc3ccccc3C2=O)cc1` was tested. Which growth did it give?
The growth was 59.4% (inactive).

`CC(=O)/C=C/c1ccc(OCc2ccc(C(C)(C)C)cc2)cc1` was tested. Which growth did it give?
The growth was 10.3% (inactive).

With `CC(=O)/C=C/c1ccc(N(CCO)Cc2ccc(C(C)(C)C)cc2)cc1` as the compound, how does the growth read?
The growth was -52.9% (active).

How did the growth turn out when `O=C(/C=C/c1cccc(Oc2ccc(Cl)cc2)c1)c1ccccc1` was run?
The growth was -28.2% (active).

With `COc1ccc(C(=O)/C=C/c2ccc(OCc3cccc(C(F)(F)F)c3)c(OC)c2)cc1OC` as the compound, how does the growth read?
Its growth is 11.6% (inactive).

For `CC(=O)/C=C/c1ccc(OCc2ccc(Cl)cc2)cc1`, which growth is on record?
Its growth is 51.9% (inactive).

For `COc1ccc(C(=O)/C=C/c2ccc(OCc3ccc(Cl)cc3)cc2)cc1OC`, which growth is on record?
The growth was -1.6% (active).

`CC(=O)/C=C/c1ccc(N(C)Cc2ccc(C(C)(C)C)cc2)cc1` was tested. Which growth did it give?
Its growth is -33.3% (active).

Each compound was assayed on NCI/ADR-RES ovarian in the same assay as above. Conditions: 10 µM.

How did the growth turn out when `CCN(Cc1ccccc1)c1ccc(/C=C2\COc3ccccc3C2=O)cc1` was run?
Its growth is 101% (inactive).

Which growth does the source give for `CC(=O)/C=C/c1ccc(OCc2ccc(C(C)(C)C)cc2)cc1` here?
Its growth is 81.1% (inactive).

Which growth does the source give for `CC(=O)/C=C/c1ccc(N(CCO)Cc2ccc(C(C)(C)C)cc2)cc1` here?
Its growth is 67% (inactive).

With `O=C(/C=C/c1cccc(Oc2ccc(Cl)cc2)c1)c1ccccc1` as the compound, how does the growth read?
The growth was 98.8% (inactive).

With `COc1ccc(C(=O)/C=C/c2ccc(OCc3cccc(C(F)(F)F)c3)c(OC)c2)cc1OC` as the compound, how does the growth read?
Its growth is 71.4% (inactive).

For `CC(=O)/C=C/c1ccc(OCc2ccc(Cl)cc2)cc1`, which growth is on record?
Its growth is 96.5% (inactive).

With `COc1ccc(C(=O)/C=C/c2ccc(OCc3ccc(Cl)cc3)cc2)cc1OC` as the compound, how does the growth read?
Its growth is 91.5% (inactive).

Which growth does the source give for `CC(=O)/C=C/c1ccc(N(C)Cc2ccc(C(C)(C)C)cc2)cc1` here?
Its growth is 86.1% (inactive).

Same assay, conditions: 10 µM unless noted

How did the growth turn out when `CCOC(=O)c1ccc(Nc2ncnc3c2cnn3-c2cccc(F)c2)cc1` was run?
The growth was 103% (inactive).

`O=S(=O)(O)c1ccc(N=Nc2ccc(N=Nc3cccc4ccccc34)c(S(=O)(=O)O)c2)cc1` was tested. Which growth did it give?
Its growth is 103% (inactive).

Which growth does the source give for `CC[C@@H]1NC(=O)[C@H]([C@H](O)[C@H](C)C/C=C/c2ccc(CN3C(=O)C(C)=C(C)C3=O)cc2)N(C)C(=O)[C@H](C(C)C)N(C)C(=O)[C@H](CC(C)C)N(C)C(=O)[C@H](CC(C)C)N(C)C(=O)[C@@H](C)NC(=O)[C@H](C)NC(=O)[C@H](CC(C)C)N(C)C(=O)[C@H](C(C)C)NC(=O)[C@H](CC(C)C)N(C)C(=O)CN(C)C1=O` here?
The growth was 76.5% (inactive).

`COc1nc(=O)n(C2C=CC(=O)O2)cc1F` (stereo not given) was tested. Which growth did it give?
The growth was 111% (inactive).

Which growth does the source give for `COc1ccc(-c2csc(NC(=O)CN3CCN(CCO)CC3)n2)cc1NS(=O)(=O)c1cccc2c(N(C)C)cccc12` here?
Its growth is 93.3% (inactive).

How did the growth turn out when `O=C1/C(=C/c2ccc(-c3cccc(C(F)(F)F)c3)o2)SC(=S)N1CCc1ccc(O)cc1` was run?
The growth was 81.7% (inactive).

How did the growth turn out when `BrC1=C(Br)C(Br)(Br)C(Br)=C1Br` was run?
The growth was 75.2% (inactive).

With `OCc1cc(CN2CCCCC2)c(O)c2ncccc12` as the compound, how does the growth read?
Its growth is 8.71% (active).

With `COc1ccc(C2=C(CN)C(O)NC(=NCC(=O)c3ccc4ccccc4c3)N2)cc1` (stereo not given) as the compound, how does the growth read?
The growth was 103% (inactive).

How did the growth turn out when `N#CSc1c[nH]c2ccc(/C=C/C(=O)/C=C(/C=C/c3ccc4[nH]cc(SC#N)c4c3)OB(F)F)cc12` was run?
Its growth is 10.9% (inactive).

Which growth does the source give for `COc1ccc(Oc2nc(Nc3ccc(N4CCOCC4)cc3)ncc2NC(=O)c2cc(OC)cc(OC)c2)cc1` here?
The growth was 81.6% (inactive).

With `COc1ccc2c(c1)oc1c(C)c3c(c(C)c12)C(=O)N(Nc1ccccc1)C3=O` as the compound, how does the growth read?
Its growth is 112% (inactive).

`COc1ccc(/C=C2/C(=O)N=C3N2NC(c2ccccc2)=CN3c2ccccc2)cc1` was tested. Which growth did it give?
Its growth is 96.9% (inactive).

How did the growth turn out when `O=C1/C(=C/c2ccccc2[N+](=O)[O-])Cc2ccccc21` was run?
The growth was -47.5% (active).

For `COc1ccc2c(c1)CCNC21C(=O)Nc2c(Br)cc(Br)cc21` (stereo not given), which growth is on record?
The growth was 104% (inactive).

Which growth does the source give for `O=C(N/N=C/c1ccc(O)cc1O)c1cccc(Nc2ccnc(C(F)(F)F)c2)c1` here?
The growth was 49.6% (inactive).

Which growth does the source give for `O=C(c1cccc(Br)c1)N1CCN(c2ccnc3cc(Cl)ccc23)CC1` here?
The growth was 88.1% (inactive).

`CCCCCC#CC1OC23CCCCC2C(C#N)(C(=N)O3)C1(C#N)C#N` (stereo not given) was tested. Which growth did it give?
The growth was 102% (inactive).

How did the growth turn out when `COc1ccc(-c2c[nH]c(C(=O)O)c2-c2cc(OC)c(OC)c(OC)c2)cc1` was run?
The growth was 24.2% (inactive).

`NC(N)=NC(N)=NCCCc1ccco1` was tested. Which growth did it give?
Its growth is 103% (inactive).

How did the growth turn out when `CN1Cn2c(ccc2C(F)(F)F)C(=O)CS1(=O)=O` was run?
The growth was 103% (inactive).

How did the growth turn out when `CCCc1cc(C(N)=S)ccn1` was run?
Its growth is 87.8% (inactive).

With `C#CCn1cnc2cnc(Nc3cccc(NC(=O)CCl)c3)nc21` as the compound, how does the growth read?
The growth was 2.34% [6.25 µM] (active).

Which growth does the source give for `CC1=C2[C@@H](CC1)[C@]1(C)O[C@@](C3CC3)(C[C@H]1OC(=O)CO)[C@H]2OC(=O)/C=C/c1ccccc1` here?
The growth was 2.55% (active).

`CCCn1nc(C(=O)N2CCCCC2)c2c1CCC(N1CCC(c3ccncc3)CC1)C2` (stereo not given) was tested. Which growth did it give?
The growth was 101% (inactive).

Which growth does the source give for `Cc1c(O)c(O)cc2c3c(oc12)CC(c1ccc2c(c1)OCO2)CC3=O` (stereo not given) here?
Its growth is 90.3% (inactive).

For `COc1ccc(Nc2nn3c(SCC(=O)c4ccc(C)cc4)nnc3s2)cc1`, which growth is on record?
The growth was 104% (inactive).

How did the growth turn out when `N#Cc1c(-c2cccc(F)c2)cc(-c2cccnc2)[nH]c1=O` was run?
Its growth is 105% (inactive).

Which growth does the source give for `O=[N+]([O-])c1ccc2[nH]c3nccc(NCc4cccc(Cl)c4)c3c2c1` here?
The growth was 64.4% (inactive).
